Measurements reported in PubChem BioAssay.
Calls of active or inactive are those of the source. No rule for the calls is given here.

biological target: Pantothenate synthetase (Mycobacterium tuberculosis (strain ATCC 25618 / H37Rv)) (UniProt P9WIL5); test: Recombinant Mtb pantothenate synthetase (PanC) inhibitors, coupled enzyme, confirmatory (AID 375); conditions: coupled enzyme assay; at 10 µM, active compounds read high;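 also: 0% = full reaction with vehicle and 100% = no enzyme background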
Sequence (P9WIL5 whole entry, looked up): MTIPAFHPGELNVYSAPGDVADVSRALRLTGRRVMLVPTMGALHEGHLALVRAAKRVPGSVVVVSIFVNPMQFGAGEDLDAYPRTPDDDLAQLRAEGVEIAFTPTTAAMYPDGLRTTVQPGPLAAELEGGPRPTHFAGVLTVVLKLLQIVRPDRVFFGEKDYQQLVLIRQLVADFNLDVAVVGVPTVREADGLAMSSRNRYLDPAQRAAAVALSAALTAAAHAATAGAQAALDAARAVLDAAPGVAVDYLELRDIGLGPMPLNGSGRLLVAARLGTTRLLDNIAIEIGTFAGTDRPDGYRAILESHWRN

Row | Structure (SMILES) | inhibition
1 | CN(C)c1nc(OCCOC(=O)Nc2ccc(Cl)cc2Cl)nc(N(C)C)n1 | 0% (inactive)
2 | Cc1ccc2c(CC(=O)OCc3csc(C)n3)coc2c1 | 0% (inactive)
3 | COc1cc(OC)cc(C(=O)NCCN2CCOCC2)c1 | 0% (inactive)
4 | CCCSC1=C(C#N)C(c2cc(OC)ccc2OC)CC(=O)N1 (stereo not given) | 14% (inactive)
5 | CCCCn1nnc(NC(=O)c2cc3ccccc3o2)n1 | 0% (inactive)
6 | N#Cc1cn(CC(=O)N2CCCC2)c2ccccc12 | 0% (inactive)
7 | COc1ccccc1N1CCN(CC(O)COc2cccc3ccccc23)CC1 (stereo not given) | 3% (inactive)
8 | CCCC(=O)Nc1nc2ccc(S(N)(=O)=O)cc2s1 | 0% (inactive)
9 | CC1(C)OC(=O)C(=CNC(CCC(N)=O)C(=O)O)C(=O)O1 (stereo not given) | 3% (inactive)
10 | CC(=O)C1=C(O)C(=O)N(C2CCCCC2)C1c1ccccc1 (stereo not given) | 0% (inactive)
11 | CCN1CCCC1CN=Cc1c(O)n(-c2ccccc2)c(=O)c2ccccc12 (stereo not given) | 0% (inactive)
12 | COc1cccc(Nc2nc(=O)[nH]nc2C)c1 | 8% (inactive)
13 | Cc1nc2c(=O)oc3ccccc3c2n1-c1ccccc1 | 0% (inactive)
14 | COC(=O)c1ccccc1NC(=O)C1CCN(S(=O)(=O)c2cc(C)ccc2OC)CC1 | 0% (inactive)
15 | COc1ccccc1NC(=O)N(Cc1ccco1)Cc1cc2cccc(C)c2[nH]c1=O | 2% (inactive)
16 | CCCCCC1CC(CC(C)C(=O)Nc2nncs2)C(=O)O1 (stereo not given) | 9% (inactive)
17 | COc1ccc(Cn2c(CCCO)nc3ccccc32)cc1OC | 0% (inactive)
18 | CCOc1ccc(-n2c(C)nc3c(cnn3-c3ccc(Cl)cc3)c2=O)cc1 | 4% (inactive)
19 | Cc1cccc(N(C)C(=S)Oc2ccc3ccccc3c2)c1 | 7% (inactive)
20 | O=C(CCC(=O)N1CCc2ccccc2C1)N1CCN(S(=O)(=O)c2ccccc2)CC1 | 0% (inactive)

Row | Structure (SMILES) | inhibition
21 | CC(C)(C)NC(=O)Nc1ccccc1C(N)=O | 5% (inactive)
22 | Cc1cc(C2C(C#N)=C(N)SC(N)=C2C#N)c(C)s1 | 0% (inactive)
23 | COc1ccc(CNc2oc(COc3ccccc3Cl)nc2C#N)cc1 | 0% (inactive)
24 | COc1ccc(-n2ncc3c(N4CCN(c5cccc(C)c5C)CC4)ncnc32)cc1 | 0% (inactive)
25 | CCOC(=O)C1C2C=CC3(CN(Cc4ccco4)C(=O)C13)O2 (stereo not given) | 0% (inactive)
26 | O=C(C1CCCN(S(=O)(=O)c2cnc[nH]2)C1)N1CCN(c2ccc(Cl)cc2)CC1 (stereo not given) | 0% (inactive)
27 | CCOC(=O)CC(=O)Nc1c(C)cc(C)cc1C | 4% (inactive)
28 | C=CCSc1nnc(-c2ccccc2NC(C)=O)c(=O)[nH]1 | 0% (inactive)
29 | c1cc(-c2nc3ccccc3o2)nc(-c2nc3ccccc3o2)c1 | 0% (inactive)
30 | Cc1cc(-n2c(C)cc(C(=O)CSc3nc4ccccc4c(=O)n3Cc3ccco3)c2C)no1 | 0% (inactive)
31 | C=C(c1ccc(O)cc1)c1ccc(O)cc1 | 0% (inactive)
32 | CCn1c(SCC(N)=O)nc2c1c(=O)n(C)c(=O)n2C | 0% (inactive)
33 | O=C(Cc1ccccc1)N1CCCC(c2nc(-c3cccs3)no2)C1 (stereo not given) | 0% (inactive)
34 | CCOC(=O)c1nn(-c2sc(C(=O)OC)c(C)c2C(=O)OC)cc1O | 18% (inactive)
35 | CCCCc1c(O)nc(N2CCN(Cc3ccccc3)CC2)[nH]c1=O | 7% (inactive)
36 | CC1C(O)=C(c2nc3ccccc3[nH]2)C(=N)N1c1ccccc1 (stereo not given) | 9% (inactive)
37 | COc1cccc(N2CCN(C(=O)C3C4C=CC5(CN(Cc6ccccc6Cl)C(=O)C35)O4)CC2)c1 (stereo not given) | 0% (inactive)
38 | COC(=O)C1=C(C)NC(=O)C1(NC(=O)c1cccnc1)C(F)(F)F (stereo not given) | 0% (inactive)
39 | Cc1ccc(-c2nnc(-c3cccc(Br)c3)o2)cc1 | 0% (inactive)
40 | Cn1c(=O)c(=O)n(C)c2cc(S(=O)(=O)N3CCN(c4cccc(C(F)(F)F)c4)CC3)ccc21 | 9% (inactive)
